Reference: PMC5540273 (PLoS ONE, 2017)

Columns and labels:
Details in all cases: concentration: 1 μM, replicates: in singlicate; n = 1
PIK3CD = system: PIK3CD
PIK3CG = system: PIK3CG
PIK4CB = system: T1, PIK4CB
T1 construct: gene PI4KB

PIKFYVE = system: PIKFYVE
PIM1 = system: PIM1
PIM2 = system: PIM2
PIM3 = system: PIM3
PIP5K1A = system: PIP5K1A
PIP5K1C = system: PIP5K1C
PIP5K2B = system: PIP5K2B
PIP5K2C = system: T2, PIP5K2C
T2 construct: gene PIP4K2C

PKAC-alpha = system: T3, PKAC-alpha
T3 construct: gene PRKACA

PKAC-beta = system: T4, PKAC-beta
T4 construct: gene PRKACB

PKMYT1 = system: PKMYT1
PKN1 = system: PKN1
PKN2 = system: PKN2
PLK1 = system: PLK1
PLK2 = system: PLK2
PLK3 = system: PLK3
PLK4 = system: PLK4
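Also: KINOMEscan kinase panel screen.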

Q: Which results are given for `Cl.Cl.c1ccc(-c2cc3ccncc3cc2OC2CCNCC2)cc1` [GSK1122999]?
A: %Inh (PIK3CD): 30%; %Inh (PIK3CG): 3%; %Inh (PIK4CB): 0%; %Inh (PIKFYVE): 0%; %Inh (PIM1): 25%; %Inh (PIM2): 0%; %Inh (PIM3): 39%; %Inh (PIP5K1A): 0%; %Inh (PIP5K1C): 25%; %Inh (PIP5K2B): 10%; %Inh (PIP5K2C): 6%; %Inh (PKAC-alpha): 0%; %Inh (PKAC-beta): 9%; %Inh (PKMYT1): 14%; %Inh (PKN1): 0%; %Inh (PKN2): 19%; %Inh (PLK1): 5%; %Inh (PLK2): 0%; %Inh (PLK3): 0%; %Inh (PLK4): 9%

Q: How did the “%Inh” value (PIK3CD) turn out when `Clc1ccc(-c2cc(-c3c[nH]nc3-c3ccccn3)ccn2)cc1` [GW681251] was run?
A: The value was 0%.

Q: And the “%Inh” value (PIK3CG)?
A: The value was 0%.

Q: What about the “%Inh” value (PIK4CB) of the same molecule?
A: The value was 4%.

Q: And the “%Inh” value (PIKFYVE)?
A: The value was 0%.

Q: What about the “%Inh” value (PIM1) of the same molecule?
A: The value was 0%.

Q: And the “%Inh” value (PIM2)?
A: The value was 30%.

Q: What about the “%Inh” value (PIM3) of the same molecule?
A: Its value is 0%.

Q: What about the “%Inh” value (PIP5K1A) of the same molecule?
A: The value was 16%.

Q: And the “%Inh” value (PIP5K1C)?
A: Its value is 79%.

Q: What about the “%Inh” value (PIP5K2B) of the same molecule?
A: The value was 22%.

Q: What about the “%Inh” value (PIP5K2C) of the same molecule?
A: Its value is 39%.

Q: What about the “%Inh” value (PKAC-alpha) of the same molecule?
A: Its value is 0%.

Q: And the “%Inh” value (PKAC-beta)?
A: The value was 0%.

Q: What about the “%Inh” value (PKMYT1) of the same molecule?
A: The value was 7%.

Q: And the “%Inh” value (PKN1)?
A: The value was 0%.

Q: And the “%Inh” value (PKN2)?
A: Its value is 0%.

Q: What about the “%Inh” value (PLK1) of the same molecule?
A: The value was 0%.

Q: What about the “%Inh” value (PLK2) of the same molecule?
A: Its value is 0%.

Q: And the “%Inh” value (PLK3)?
A: The value was 0%.

Q: What about the “%Inh” value (PLK4) of the same molecule?
A: The value was 4%.

Q: `Cc1cccc(-c2nc(Nc3ccc4[nH]nnc4c3)c3ccccc3n2)n1` [GW867587] was tested. Which “%Inh” value (PIK3CD) did it give?
A: Its value is 0%.

Q: What about the “%Inh” value (PIK3CG) of the same molecule?
A: The value was 0%.

Q: What about the “%Inh” value (PIK4CB) of the same molecule?
A: The value was 0%.

Q: What about the “%Inh” value (PIKFYVE) of the same molecule?
A: The value was 13%.

Q: And the “%Inh” value (PIM1)?
A: Its value is 17%.

Q: And the “%Inh” value (PIM2)?
A: Its value is 0%.

Q: What about the “%Inh” value (PIM3) of the same molecule?
A: Its value is 2%.

Q: What about the “%Inh” value (PIP5K1A) of the same molecule?
A: Its value is 27%.

Q: And the “%Inh” value (PIP5K1C)?
A: The value was 0%.

Q: What about the “%Inh” value (PIP5K2B) of the same molecule?
A: Its value is 0%.

Q: What about the “%Inh” value (PIP5K2C) of the same molecule?
A: Its value is 0%.

Q: And the “%Inh” value (PKAC-alpha)?
A: The value was 0%.

Q: What about the “%Inh” value (PKAC-beta) of the same molecule?
A: Its value is 0%.

Q: What about the “%Inh” value (PKMYT1) of the same molecule?
A: The value was 0%.

Q: What about the “%Inh” value (PKN1) of the same molecule?
A: The value was 0%.

Q: What about the “%Inh” value (PKN2) of the same molecule?
A: The value was 0%.

Q: What about the “%Inh” value (PLK1) of the same molecule?
A: Its value is 0%.

Q: What about the “%Inh” value (PLK2) of the same molecule?
A: Its value is 0%.

Q: What about the “%Inh” value (PLK3) of the same molecule?
A: The value was 0%.

Q: And the “%Inh” value (PLK4)?
A: Its value is 0%.

Q: How did the “%Inh” value (PIK3CD) turn out when `FC(F)(F)c1ccc(-c2cc(-c3c[nH]nc3-c3ccccn3)ccn2)cc1` [GW599550] was run?
A: The value was 0%.

Q: What about the “%Inh” value (PIK3CG) of the same molecule?
A: Its value is 1%.

Q: And the “%Inh” value (PIK4CB)?
A: The value was 0%.

Q: What about the “%Inh” value (PIKFYVE) of the same molecule?
A: Its value is 22%.

Q: And the “%Inh” value (PIM1)?
A: Its value is 19%.

Q: And the “%Inh” value (PIM2)?
A: The value was 0%.

Q: What about the “%Inh” value (PIM3) of the same molecule?
A: Its value is 51%.

Q: What about the “%Inh” value (PIP5K1A) of the same molecule?
A: The value was 18%.

Q: And the “%Inh” value (PIP5K1C)?
A: Its value is 74%.

Q: What about the “%Inh” value (PIP5K2B) of the same molecule?
A: The value was 17%.

Q: And the “%Inh” value (PIP5K2C)?
A: Its value is 59%.

Q: What about the “%Inh” value (PKAC-alpha) of the same molecule?
A: Its value is 10%.

Q: And the “%Inh” value (PKAC-beta)?
A: The value was 6%.

Q: What about the “%Inh” value (PKMYT1) of the same molecule?
A: Its value is 0%.

Q: And the “%Inh” value (PKN1)?
A: Its value is 0%.

Q: What about the “%Inh” value (PKN2) of the same molecule?
A: The value was 0%.

Q: And the “%Inh” value (PLK1)?
A: Its value is 0%.

Q: And the “%Inh” value (PLK2)?
A: The value was 0%.

Q: And the “%Inh” value (PLK3)?
A: The value was 0%.

Q: And the “%Inh” value (PLK4)?
A: Its value is 10%.

Q: Which “%Inh” value (PIK3CD) does the source give for `Clc1cc(Nc2ncnc3cc[nH]c23)ccc1OCc1ccccn1` here?
A: The value was 25%.

Q: And the “%Inh” value (PIK3CG)?
A: Its value is 4%.

Q: What about the “%Inh” value (PIK4CB) of the same molecule?
A: Its value is 34%.

Q: And the “%Inh” value (PIKFYVE)?
A: The value was 0%.

Q: What about the “%Inh” value (PIM1) of the same molecule?
A: The value was 5%.

Q: And the “%Inh” value (PIM2)?
A: The value was 10%.

Q: And the “%Inh” value (PIM3)?
A: The value was 22%.

Q: And the “%Inh” value (PIP5K1A)?
A: The value was 30%.

Q: And the “%Inh” value (PIP5K1C)?
A: The value was 0%.

Q: And the “%Inh” value (PIP5K2B)?
A: Its value is 0%.

Q: And the “%Inh” value (PIP5K2C)?
A: The value was 8%.

Q: What about the “%Inh” value (PKAC-alpha) of the same molecule?
A: The value was 23%.

Q: What about the “%Inh” value (PKAC-beta) of the same molecule?
A: The value was 0%.

Q: And the “%Inh” value (PKMYT1)?
A: Its value is 0%.

Q: What about the “%Inh” value (PKN1) of the same molecule?
A: Its value is 23%.

Q: And the “%Inh” value (PKN2)?
A: The value was 0%.

Q: And the “%Inh” value (PLK1)?
A: The value was 2%.

Q: What about the “%Inh” value (PLK2) of the same molecule?
A: The value was 23%.

Q: And the “%Inh” value (PLK3)?
A: Its value is 25%.

Q: And the “%Inh” value (PLK4)?
A: The value was 34%.

Q: `Cl.c1ccc(Cn2ccc3cc(Nc4ncnc5ccccc45)ccc32)cc1` [GW275568] was tested. Which “%Inh” value (PIK3CD) did it give?
A: The value was 0%.

Q: And the “%Inh” value (PIK3CG)?
A: Its value is 21%.

Q: And the “%Inh” value (PIK4CB)?
A: The value was 24%.

Q: And the “%Inh” value (PIKFYVE)?
A: The value was 0%.

Q: And the “%Inh” value (PIM1)?
A: Its value is 27%.

Q: What about the “%Inh” value (PIM2) of the same molecule?
A: Its value is 1%.

Q: And the “%Inh” value (PIM3)?
A: Its value is 23%.

Q: And the “%Inh” value (PIP5K1A)?
A: Its value is 0%.

Q: What about the “%Inh” value (PIP5K1C) of the same molecule?
A: The value was 34%.

Q: And the “%Inh” value (PIP5K2B)?
A: The value was 6%.

Q: What about the “%Inh” value (PIP5K2C) of the same molecule?
A: The value was 25%.

Q: What about the “%Inh” value (PKAC-alpha) of the same molecule?
A: The value was 18%.

Q: What about the “%Inh” value (PKAC-beta) of the same molecule?
A: The value was 0%.

Q: What about the “%Inh” value (PKMYT1) of the same molecule?
A: Its value is 0%.

Q: And the “%Inh” value (PKN1)?
A: Its value is 26%.

Q: What about the “%Inh” value (PKN2) of the same molecule?
A: Its value is 0%.

Q: And the “%Inh” value (PLK1)?
A: Its value is 4%.

Q: What about the “%Inh” value (PLK2) of the same molecule?
A: The value was 0%.

Q: And the “%Inh” value (PLK3)?
A: Its value is 0%.

Q: What about the “%Inh” value (PLK4) of the same molecule?
A: The value was 5%.

Q: Which results are given for `Oc1ccc2ncnc(Nc3ccc(OCc4ccccc4)cc3)c2c1` [GI262866]?
A: %Inh (PIK3CD): 5%; %Inh (PIK3CG): 0%; %Inh (PIK4CB): 1%; %Inh (PIKFYVE): 0%; %Inh (PIM1): 0%; %Inh (PIM2): 0%; %Inh (PIM3): 33%; %Inh (PIP5K1A): 0%; %Inh (PIP5K1C): 19%; %Inh (PIP5K2B): 19%; %Inh (PIP5K2C): 40%; %Inh (PKAC-alpha): 0%; %Inh (PKAC-beta): 0%; %Inh (PKMYT1): 5%; %Inh (PKN1): 1%; %Inh (PKN2): 0%; %Inh (PLK1): 0%; %Inh (PLK2): 0%; %Inh (PLK3): 0%; %Inh (PLK4): 0%

Q: What does the source list for `Cl.c1ccc(Cn2ncc3cc(Nc4ncnc5ccccc45)ccc32)cc1` [GW273749]?
A: %Inh (PIK3CD): 0%; %Inh (PIK3CG): 3%; %Inh (PIK4CB): 0%; %Inh (PIKFYVE): 0%; %Inh (PIM1): 0%; %Inh (PIM2): 0%; %Inh (PIM3): 1%; %Inh (PIP5K1A): 0%; %Inh (PIP5K1C): 11%; %Inh (PIP5K2B): 10%; %Inh (PIP5K2C): 0%; %Inh (PKAC-alpha): 0%; %Inh (PKAC-beta): 0%; %Inh (PKMYT1): 0%; %Inh (PKN1): 13%; %Inh (PKN2): 0%; %Inh (PLK1): 2%; %Inh (PLK2): 0%; %Inh (PLK3): 2%; %Inh (PLK4): 0%
